Assay results as given in ChEMBL document CHEMBL3988442, “University of Dundee, Small-Polar-MMV Screening Library” (2021).

What was measured:
[1] = target: T1, Aspartate--tRNA(Asp/Asn) ligase (Mycobacterium tuberculosis (strain ATCC 25618 / H37Rv)) (UniProt P9WFW3); experiment: Assay for Asp RNA synthetase-1 from Mycobacterium tuberculosis; assay type: functional; set-up: scale not given: direction of the effect not stated beside the values; details: 30 µM; further: in the data most compounds retested in dose-response had high values
T1 sequence (whole entry): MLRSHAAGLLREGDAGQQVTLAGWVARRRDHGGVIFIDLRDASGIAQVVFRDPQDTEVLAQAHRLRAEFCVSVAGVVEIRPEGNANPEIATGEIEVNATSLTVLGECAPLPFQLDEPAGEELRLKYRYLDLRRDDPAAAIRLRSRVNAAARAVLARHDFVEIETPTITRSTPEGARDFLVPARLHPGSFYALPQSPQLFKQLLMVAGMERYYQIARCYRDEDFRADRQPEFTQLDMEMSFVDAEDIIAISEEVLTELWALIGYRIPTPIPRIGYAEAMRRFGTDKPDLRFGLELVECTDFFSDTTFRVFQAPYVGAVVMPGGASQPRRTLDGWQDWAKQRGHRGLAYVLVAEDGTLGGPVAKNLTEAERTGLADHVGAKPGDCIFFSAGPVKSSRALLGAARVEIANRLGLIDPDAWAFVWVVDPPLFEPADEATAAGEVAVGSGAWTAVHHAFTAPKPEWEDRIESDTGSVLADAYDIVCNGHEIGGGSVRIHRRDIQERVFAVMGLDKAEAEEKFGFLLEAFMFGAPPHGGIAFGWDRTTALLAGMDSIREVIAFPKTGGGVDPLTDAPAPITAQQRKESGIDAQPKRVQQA

[2] = target: Shiga toxin 2 (Escherichia coli O157:H7) (UniProt P09385+P09386); experiment: E. coli 0.157:H7 Shiga Toxin SOP - stx2 screening assay; assay type: functional; set-up: scale not given: direction of the effect not stated beside the values; details: 30 µM

SMILES | Percent Effect [1] [%] | Percent Effect [2] [%]
O=C(Cn1nc(-c2cccs2)ccc1=O)N1CCCCCC1 | 1.6 | -0.139
CC(NC(=O)c1cccs1)C(=O)NCc1cccnc1N1CCCCC1 (stereo unspecified) | -3.06 | 11
Fc1cccc(N2CCCC3(CN(Cc4ccncc4)CCO3)C2)c1 (stereo unspecified) | 5.63 | -4.22
Cc1nn(C)c(N2CCOCC2)c1CNC1CCN(C(C)(C)C)CC1 | -0.171 | 1.07
COCC1Cn2nnc(-c3cnn(C)c3)c2CN1Cc1ccc(C)s1 (stereo unspecified) | 1.73 | -7.17
Cn1cc(CN2CCN(Cc3nccn3C)CC2)cn1 | -2.81 | -37.2
CCS(=O)(=O)N1Cc2nccn2CC(COc2cccnc2)C1 (stereo unspecified) | -1.75 | -12.5
CC(C)Oc1cc(N2CCC(N3CCC(O)CC3)CC2)nc(N)n1 | -2.8 | 2.73
CCc1nc(C2CCCN(C(=O)c3ccc4[nH]nnc4c3)C2)no1 (stereo unspecified) | 2.74 | 14.5
CC(C)COC(C)C(=O)N1CCN(S(C)(=O)=O)CC1 (stereo unspecified) | -6.93 | -2.13
O=C(c1cccc(Cl)c1)N1CCCn2c(CN3CCCCC3)nnc2C1 | -2.93 | -13.3
CN(C)C1CCN(C(=O)NCc2ccccc2Cn2cncn2)CC1 | -2.31 | 0.165
COc1cc(N2C[C@H]3OCC[C@H]3[C@H](C(=O)NC3CC3)C2)ncn1 | 3.81 | -2.62
Cc1cc(C)n(CC2CCCN2C(=O)CCCc2ccccn2)n1 (stereo unspecified) | -1.59 | 31.8
O=C(c1ccc(F)cc1)N1CCC2(CCCN2CC2CC2)CC1 | -2.16 | -20.9
O=C(NCCCOCC1CCCO1)c1cccnc1N1CCCC1 (stereo unspecified) | -1.51 | -14.1
c1ccc(OCCCNCCn2cccn2)cc1 | -1.5 | -44.6
CCc1cnc(N2CC3(CCN(C(=O)c4ccoc4)C3)C2)nc1 | -4.49 | -30.6
CCOC(=O)N1CCC(C(=O)c2cc(F)ccc2F)CC1 | 1.26 | 36.2
COC(=O)COc1cccc(NS(=O)(=O)c2cc(C(=O)O)cs2)c1 | -3.15 | -53.3
Cc1cnn(CCNCc2nnc(C3CC3)o2)c1 | 4.75 | -42.1
COc1cc(C(=O)Nc2c(C)noc2C)ccc1C | -3.4 | -5.89
COc1ccc(CN2CCn3cc(Cn4cccn4)nc3C2)cc1 | 6.63 | -37.1
C1CC(CN2CCOCC3(CCN(C4CCOCC4)C3)C2)CCO1 (stereo unspecified) | 3.19 | -4.37

SMILES | Percent Effect [1] [%] | Percent Effect [2] [%]
c1nc(COCC2CC2)c2n1CCCN(CC1CC1)C2 | -0.611 | -11.2
Cc1cccc(CN2C(=O)CCC23CCN(Cc2cccn2C)CC3)n1 | 0.796 | 0.0983
CC(C)N(C)CC(=O)N1CCCC(c2ccc(C(=O)O)cc2)C1 (stereo unspecified) | -4.14 | 18.4
Nc1ncc2c(n1)CN(C1CCCC1)C2=O | 6.87 | -55.7
COc1ccccc1OCC(=O)NS(=O)(=O)c1cc(F)ccc1F | 0.145 | -7.87
CC(C)c1nn(CC(=O)N2CCCCC2)c(=O)c2c1cnn2C(C)(C)C | -5.41 | 2.7
O=S(=O)(CCCN1CCCC1Cn1cccn1)c1ccccc1 (stereo unspecified) | -2.01 | -4.23
COCCCN1CCCN(C(C)C(=O)Nc2ccnn2C(C)C)CC1 (stereo unspecified) | -3.7 | 11.2
Cc1nc(CN2CCCC(N(C)CCc3cccs3)C2)no1 (stereo unspecified) | -3.43 | 25.8
Cc1cnn(CC2CCCN2C(=O)c2cc(Cl)ccc2F)c1 (stereo unspecified) | 1.32 | -18.5
Cc1cc(C(=O)NCCN2CCCC(C)C2)nn1C (stereo unspecified) | -4.16 | 11.8
CN1CCN(c2ncnc3c2c(C(=O)NC2CC2)c2ccccn23)CC1 | 5.32 | -14.4
Cc1nc(C)n(CC2CCCN(c3ncnc4c3CCC4)C2)n1 (stereo unspecified) | 2.14 | 15.3
Cc1ccc(N2CC3(COCCN(Cc4cccnc4)C3)OCC2=O)s1 (stereo unspecified) | 10.1 | -4.57
COc1ccc(F)cc1C(=O)N(C)Cc1cc(C)on1 | -3.3 | -29.3
Cc1cccc(CN2CC3(CCNCC3)OCC2=O)n1 | 5.56 | 5.99
COc1cccc(C(=O)N2CCCCC2CNC(N)=O)c1 (stereo unspecified) | 3.2 | 26.9
CCN1CCC(CNC(=O)NCc2cc(-c3ccc(C)cc3)no2)C1 (stereo unspecified) | 2.27 | -44.9
CSc1ccc(CNC(c2ccccc2)c2nccn2C)cc1 (stereo unspecified) | 3.61 | -1.22
O=C(Nc1cc(F)ccc1OCC1CCCO1)c1ccccn1 (stereo unspecified) | 2.54 | 37.1
c1ccc(-c2nnc(CNCCn3cccn3)o2)cc1 | -5.08 | 0.764
CCn1c(=O)nc2n1C(=O)N(c1cccc(Cl)c1)C2 | 0.929 | -43.9
CC(C)(CO)NC(=O)C1CCC(=O)N(Cc2ccc(Cl)cc2)C1 (stereo unspecified) | -3.12 | 0.664
O=C([C@@H]1COC[C@H]2CN(C3CCOCC3)C[C@H]21)N1CCCCO1 | 6.99 | -23.5
